Measurements from the supplement of paper PMC10849652.
Targets with a hit are over-represented here; the source holds about 7,900 in all. About 0.6% of all pairs of compound and target were hits.

Legend:
Assay in all cases: log2 fold change, soluble protein after heating vs DMSO (PISA); higher = thermal stabilisation; K562 cells, 10 uM, 30 min; active = over 0.2 and 3.5 SD of the protein, either way, in both replicates (recomputed)
saracatinib = compound: CN1CCN(CCOc2cc(OC3CCOCC3)c3c(Nc4c(Cl)ccc5c4OCO5)ncnc3c2)CC1 [saracatinib]
Method in brief: (§1)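 Values are thermal stability changes relative to control samples and are taken from duplicates. They are stated as log2 fold changes. Before quantification by TMTpro 16plex LC-MS/MS with equalised channel sums, K562 cells at 2×10^6 cells/mL were treated with 10 μM compound for 30 min, heated in aliquots for 3 min across 48°C-58°C, pooled, extracted in PBS with 0.5% NP-40 at 4°C, and centrifuged at 21,000xg for 90 min to give the soluble supernatant.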

sotrastaurin = compound: CN1CCN(c2nc(C3=C(c4c[nH]c5ccccc45)C(=O)NC3=O)c3ccccc3n2)CC1 [sotrastaurin]
Method in brief: as §1

alvocidib = compound: CN1CC[C@H](c2c(O)cc(O)c3c(=O)cc(-c4ccccc4Cl)oc23)[C@H](O)C1 [alvocidib]
Method in brief: as §1

Tubastatin A = compound: CN1CCc2c(c3ccccc3n2Cc2ccc(C(=O)NO)cc2)C1 [Tubastatin A]
Method in brief: as §1

[1] = compound: CNC(=O)C1=CC=CC=C1NC2=NC(=NC=C2Cl)NC3=C(C=C(C=C3)N4CCOCC4)OC
Method in brief: as §1

defactinib = compound: CNC(=O)c1ccc(Nc2ncc(C(F)(F)F)c(NCc3nccnc3N(C)S(C)(=O)=O)n2)cc1 [defactinib]
Method in brief: as §1

rucaparib = compound: CNCc1ccc(-c2[nH]c3cc(F)cc4c3c2CCNC4=O)cc1 [rucaparib]
Method in brief: as §1

[2] = compound: CNc1nc(-c2ccc3c(N)n[nH]c3c2)cc(N2C[C@@H](C(=O)NC3CCCCC3)CC[C@H]2C)n1
Method in brief: as §1

encorafenib = compound: COC(=O)N[C@@H](C)CNc1nccc(-c2cn(C(C)C)nc2-c2cc(Cl)cc(NS(C)(=O)=O)c2F)n1 [encorafenib]
Method in brief: as §1

[3] = compound: COC(=O)[C@H](CCSC)NC(=O)C1=C(C=C(C=C1)NC[C@H](CS)N)C2=CC=CC=C2
Method in brief: as §1

[4] = compound: COC1=CC=C(C=C1)CN2C=CC3=C2C=C(C=C3)C(=O)NO
Method in brief: as §1

filanesib = compound: CON(C)C(=O)N1N=C(c2cc(F)ccc2F)S[C@@]1(CCCN)c1ccccc1 [filanesib]
Method in brief: as §1

zotarolimus = compound: CO[C@H]1C[C@@H]2CC[C@@H](C)[C@@](O)(O2)C(=O)C(=O)N2CCCC[C@H]2C(=O)O[C@H]([C@H](C)C[C@@H]2CC[C@H](n3cnnn3)[C@H](OC)C2)CC(=O)[C@H](C)/C=C(\C)[C@@H](O)[C@@H](OC)C(=O)[C@H](C)C[C@H](C)/C=C/C=C/C=C/1C [zotarolimus]
Method in brief: as §1

idasanutlin = compound: COc1cc(C(=O)O)ccc1NC(=O)[C@@H]1N[C@@H](CC(C)(C)C)[C@](C#N)(c2ccc(Cl)cc2F)[C@H]1c1cccc(Cl)c1F [idasanutlin]
Method in brief: as §1

alisertib = compound: COc1cc(Nc2ncc3c(n2)-c2ccc(Cl)cc2C(c2c(F)cccc2OC)=NC3)ccc1C(=O)O [alisertib]
Method in brief: as §1

[5] = compound: COc1cc2nc(-c3cc(F)ccc3O)nc(N[C@@H]3CNC[C@H]3C(C)(C)O)c2cc1OC
Method in brief: as §1

gefitinib = compound: COc1cc2ncnc(Nc3ccc(F)c(Cl)c3)c2cc1OCCCN1CCOCC1 [gefitinib]
Method in brief: as §1

[6] = compound: COc1cccc2cc(-c3nc([C@H]4CC[C@H](C(=O)O)CC4)n4ncnc(N)c34)[nH]c12
Method in brief: as §1

lapatinib = compound: CS(=O)(=O)CCNCc1ccc(-c2ccc3ncnc(Nc4ccc(OCc5cccc(F)c5)c(Cl)c4)c3c2)o1 [lapatinib]
Method in brief: as §1

pictilisib = compound: CS(=O)(=O)N1CCN(Cc2cc3nc(-c4cccc5[nH]ncc45)nc(N4CCOCC4)c3s2)CC1 [pictilisib]
Method in brief: as §1

Measured: log2 fold change

EOGT (UniProt Q5NDL2)
UniProt Q5NDL2, sequence (Q5NDL2 whole entry, looked up): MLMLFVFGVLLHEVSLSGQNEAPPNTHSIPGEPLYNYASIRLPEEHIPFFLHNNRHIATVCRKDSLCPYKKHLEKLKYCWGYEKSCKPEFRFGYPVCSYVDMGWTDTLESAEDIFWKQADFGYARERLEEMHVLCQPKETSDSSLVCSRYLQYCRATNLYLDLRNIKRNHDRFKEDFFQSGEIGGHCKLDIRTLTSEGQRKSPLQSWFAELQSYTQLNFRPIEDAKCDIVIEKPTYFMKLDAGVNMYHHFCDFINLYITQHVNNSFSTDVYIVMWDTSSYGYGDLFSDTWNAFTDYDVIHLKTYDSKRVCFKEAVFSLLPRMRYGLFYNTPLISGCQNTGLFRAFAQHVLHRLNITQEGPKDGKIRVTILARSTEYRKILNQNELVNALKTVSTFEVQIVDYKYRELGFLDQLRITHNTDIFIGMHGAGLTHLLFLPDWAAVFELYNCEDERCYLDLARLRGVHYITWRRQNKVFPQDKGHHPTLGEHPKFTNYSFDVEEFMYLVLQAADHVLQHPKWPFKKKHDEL
inactive: saracatinib -0.012 | sotrastaurin 0.052 | alvocidib -0.02 | Tubastatin A 0.025 | [1] 0 | defactinib 0.031 | rucaparib 0.014 | [2] -0.158 | encorafenib 0.042 | [3] -0.032 | [4] -0.026 | filanesib 0.053 | zotarolimus 0.013 | idasanutlin 0.036 | alisertib 0.028 | [5] 0.056 | gefitinib 0.008 | [6] -0.021 | lapatinib 0.068 | pictilisib 0.007

FAF2 (UniProt Q96CS3)
UniProt Q96CS3, sequence (Q96CS3 whole entry, looked up): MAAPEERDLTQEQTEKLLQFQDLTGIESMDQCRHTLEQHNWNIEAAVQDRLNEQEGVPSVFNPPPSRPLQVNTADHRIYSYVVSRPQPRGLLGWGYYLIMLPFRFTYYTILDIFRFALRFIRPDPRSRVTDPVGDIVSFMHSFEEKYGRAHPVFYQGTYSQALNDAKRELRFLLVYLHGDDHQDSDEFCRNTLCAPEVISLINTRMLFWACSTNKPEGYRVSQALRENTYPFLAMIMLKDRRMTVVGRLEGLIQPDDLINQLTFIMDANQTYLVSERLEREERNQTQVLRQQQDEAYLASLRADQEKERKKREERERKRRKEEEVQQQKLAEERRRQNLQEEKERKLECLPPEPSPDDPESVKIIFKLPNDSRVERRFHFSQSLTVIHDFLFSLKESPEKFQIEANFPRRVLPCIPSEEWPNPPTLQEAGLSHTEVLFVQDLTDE
inactive: saracatinib -0.084 | sotrastaurin -0.048 | alvocidib -0.053 | Tubastatin A -0.008 | [1] 0.021 | defactinib -0.011 | rucaparib 0.015 | [2] 0.021 | encorafenib 0.036 | [3] 0 | [4] -0.019 | filanesib -0.022 | zotarolimus 0.035 | idasanutlin 0.007 | alisertib 0.004 | [5] -0.011 | gefitinib 0.056 | [6] 0.009 | lapatinib 0.029 | pictilisib 0.017

ESS2 (UniProt Q96DF8)
UniProt Q96DF8, sequence (Q96DF8 whole entry, looked up): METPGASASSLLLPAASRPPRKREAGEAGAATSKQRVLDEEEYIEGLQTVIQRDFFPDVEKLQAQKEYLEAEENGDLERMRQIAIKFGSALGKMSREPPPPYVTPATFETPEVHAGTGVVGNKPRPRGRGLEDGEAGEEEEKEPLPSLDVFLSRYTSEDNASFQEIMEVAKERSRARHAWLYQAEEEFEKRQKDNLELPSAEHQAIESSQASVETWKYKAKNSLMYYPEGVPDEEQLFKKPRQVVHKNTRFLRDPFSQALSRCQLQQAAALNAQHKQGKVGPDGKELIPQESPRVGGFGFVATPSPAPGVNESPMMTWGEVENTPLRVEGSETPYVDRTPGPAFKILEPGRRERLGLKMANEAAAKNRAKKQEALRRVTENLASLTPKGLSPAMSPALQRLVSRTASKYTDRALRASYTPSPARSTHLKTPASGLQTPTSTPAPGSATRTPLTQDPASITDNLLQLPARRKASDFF
inactive: saracatinib 0.041 | sotrastaurin -0.025 | alvocidib 0.113 | Tubastatin A -0.055 | [1] -0.038 | defactinib 0 | rucaparib -0.013 | [2] -0.142 | encorafenib -0.012 | [3] 0.01 | [4] -0.022 | filanesib 0.046 | zotarolimus -0.019 | idasanutlin 0.052 | alisertib -0.125 | [5] -0.037 | gefitinib -0.088 | [6] 0.005 | lapatinib 0.073 | pictilisib -0.083

DHCR7 (UniProt Q9UBM7)
UniProt Q9UBM7, sequence (Q9UBM7 whole entry, looked up): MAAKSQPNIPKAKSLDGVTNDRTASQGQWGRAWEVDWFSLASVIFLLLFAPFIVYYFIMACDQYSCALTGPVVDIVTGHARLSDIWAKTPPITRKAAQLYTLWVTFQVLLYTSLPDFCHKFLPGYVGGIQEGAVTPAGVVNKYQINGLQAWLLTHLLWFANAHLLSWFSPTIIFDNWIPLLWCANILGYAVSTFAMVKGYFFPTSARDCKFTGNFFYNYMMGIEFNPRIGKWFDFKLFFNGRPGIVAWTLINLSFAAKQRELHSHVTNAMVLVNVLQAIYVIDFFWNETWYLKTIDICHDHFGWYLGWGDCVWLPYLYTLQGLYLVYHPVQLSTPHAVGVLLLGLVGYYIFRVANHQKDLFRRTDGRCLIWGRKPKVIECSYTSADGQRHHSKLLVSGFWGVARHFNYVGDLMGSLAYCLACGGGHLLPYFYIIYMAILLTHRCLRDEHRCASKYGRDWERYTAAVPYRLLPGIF
inactive: saracatinib 0.412 | sotrastaurin -0.033 | alvocidib -0.042 | Tubastatin A 0.087 | [1] -0.181 | defactinib -0.01 | rucaparib 0.143 | [2] 0.087 | encorafenib 0.084 | [3] -0.048 | [4] -0.182 | filanesib -0.025 | zotarolimus -0.088 | idasanutlin -0.278 | alisertib 0.01 | [5] 0.101 | gefitinib 0.088 | [6] -0.167 | lapatinib -0.009 | pictilisib -0.115

DOHH (UniProt Q9BU89)
UniProt Q9BU89, sequence (Q9BU89 whole entry, looked up): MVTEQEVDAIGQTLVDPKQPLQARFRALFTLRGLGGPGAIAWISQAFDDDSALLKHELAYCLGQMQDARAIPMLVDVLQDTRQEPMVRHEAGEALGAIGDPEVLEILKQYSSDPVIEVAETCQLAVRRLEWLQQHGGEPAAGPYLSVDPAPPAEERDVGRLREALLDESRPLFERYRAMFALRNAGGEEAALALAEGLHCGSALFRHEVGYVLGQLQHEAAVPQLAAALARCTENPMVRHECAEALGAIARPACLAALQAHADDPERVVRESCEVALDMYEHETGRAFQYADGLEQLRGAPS
inactive: saracatinib -0.035 | sotrastaurin 0.196 | alvocidib 0.147 | Tubastatin A -0.121 | [1] -0.076 | defactinib -0.152 | rucaparib -0.002 | [2] -0.064 | encorafenib -0.074 | [3] 0.037 | [4] -0.4 | filanesib -0.151 | zotarolimus 0.022 | idasanutlin -0.038 | alisertib -0.062 | [5] -0.041 | gefitinib 0.201 | [6] 0.084 | lapatinib -0.006 | pictilisib -0.171

EIF4E isoform 2 (UniProt P06730)
UniProt P06730, sequence (P06730 whole entry, looked up): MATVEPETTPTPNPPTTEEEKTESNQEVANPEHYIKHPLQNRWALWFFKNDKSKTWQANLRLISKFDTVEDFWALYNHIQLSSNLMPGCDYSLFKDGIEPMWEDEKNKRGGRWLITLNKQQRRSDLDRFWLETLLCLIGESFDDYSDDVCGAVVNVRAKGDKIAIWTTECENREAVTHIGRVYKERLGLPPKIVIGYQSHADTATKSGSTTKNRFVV
inactive: saracatinib 0.04 | sotrastaurin 0.189 | alvocidib -0.027 | Tubastatin A -0.085 | [1] 0 | defactinib -0.012 | rucaparib 0.008 | [2] 0.133 | encorafenib -0.023 | [3] -0.072 | [4] -0.002 | filanesib -0.038 | idasanutlin -0.085 | alisertib -0.083 | [5] 0.039 | gefitinib 0.112 | lapatinib 0.039
active: zotarolimus 0.346 | [6] 0.354 | pictilisib 0.373

CTSZ (UniProt Q9UBR2)
UniProt Q9UBR2, sequence (Q9UBR2 whole entry, looked up): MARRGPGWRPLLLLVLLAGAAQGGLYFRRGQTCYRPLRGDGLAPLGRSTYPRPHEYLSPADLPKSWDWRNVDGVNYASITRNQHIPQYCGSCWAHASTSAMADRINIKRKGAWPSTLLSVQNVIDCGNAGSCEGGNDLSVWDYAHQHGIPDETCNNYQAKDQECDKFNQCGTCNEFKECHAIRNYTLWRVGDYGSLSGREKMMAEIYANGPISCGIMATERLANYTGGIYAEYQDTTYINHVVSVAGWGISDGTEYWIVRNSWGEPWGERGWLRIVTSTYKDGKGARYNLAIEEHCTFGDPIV
inactive: saracatinib 0.025 | sotrastaurin 0.079 | alvocidib -0.008 | Tubastatin A -0.056 | [1] 0.005 | defactinib 0 | rucaparib -0.098 | [2] 0.012 | encorafenib -0.012 | [3] 0.027 | [4] 0.073 | filanesib -0.05 | zotarolimus 0.011 | idasanutlin -0.019 | alisertib -0.079 | [5] -0.172 | gefitinib 0.035 | [6] 0.07 | lapatinib 0.015 | pictilisib 0.176

EXOC5 (UniProt O00471)
UniProt O00471, sequence (O00471 whole entry, looked up): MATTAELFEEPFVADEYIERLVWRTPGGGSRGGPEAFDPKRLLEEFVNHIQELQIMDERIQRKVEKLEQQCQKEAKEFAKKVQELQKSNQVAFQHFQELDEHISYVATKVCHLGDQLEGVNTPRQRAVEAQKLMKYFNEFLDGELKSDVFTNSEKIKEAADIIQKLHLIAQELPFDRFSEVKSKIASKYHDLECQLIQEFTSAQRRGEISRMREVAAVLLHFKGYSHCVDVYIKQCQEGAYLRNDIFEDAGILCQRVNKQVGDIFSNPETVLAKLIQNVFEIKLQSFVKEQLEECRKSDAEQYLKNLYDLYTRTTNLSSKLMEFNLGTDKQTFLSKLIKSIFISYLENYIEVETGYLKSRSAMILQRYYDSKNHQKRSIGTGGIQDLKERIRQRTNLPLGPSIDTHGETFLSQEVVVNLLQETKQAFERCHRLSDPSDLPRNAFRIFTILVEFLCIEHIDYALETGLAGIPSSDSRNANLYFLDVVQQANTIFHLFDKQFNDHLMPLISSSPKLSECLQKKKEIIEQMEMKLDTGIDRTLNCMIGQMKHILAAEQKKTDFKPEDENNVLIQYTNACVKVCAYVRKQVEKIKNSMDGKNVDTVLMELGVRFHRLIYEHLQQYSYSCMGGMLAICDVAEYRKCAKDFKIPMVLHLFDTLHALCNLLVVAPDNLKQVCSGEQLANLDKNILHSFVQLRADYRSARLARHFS
inactive: saracatinib -0.043 | sotrastaurin -0.209 | alvocidib -0.008 | Tubastatin A 0.015 | [1] 0.042 | defactinib -0.064 | rucaparib 0.091 | [2] -0.06 | encorafenib 0.083 | [3] -0.071 | [4] -0.005 | filanesib -0.051 | zotarolimus 0.089 | idasanutlin -0.079 | alisertib -0.01 | [5] 0.123 | gefitinib -0.024 | [6] -0.015 | lapatinib -0.028 | pictilisib -0.055
